Our source for the outcome and potentiation values is PubChem BioAssay AID2654 (Johns Hopkins Ion Channel Center, 2010).

Entries with a potency or affinity are not part of this list. Activity calls are given as the source filed them.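 Rule for the calls: active = increase of the KCNQ2 potassium channel current at -35 mV by at least one tested dose; inactive = no tested dose increases that current.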

Chain of Potassium voltage-gated channel subfamily KQT member 2 (Rattus norvegicus) (O88943 whole entry, looked up): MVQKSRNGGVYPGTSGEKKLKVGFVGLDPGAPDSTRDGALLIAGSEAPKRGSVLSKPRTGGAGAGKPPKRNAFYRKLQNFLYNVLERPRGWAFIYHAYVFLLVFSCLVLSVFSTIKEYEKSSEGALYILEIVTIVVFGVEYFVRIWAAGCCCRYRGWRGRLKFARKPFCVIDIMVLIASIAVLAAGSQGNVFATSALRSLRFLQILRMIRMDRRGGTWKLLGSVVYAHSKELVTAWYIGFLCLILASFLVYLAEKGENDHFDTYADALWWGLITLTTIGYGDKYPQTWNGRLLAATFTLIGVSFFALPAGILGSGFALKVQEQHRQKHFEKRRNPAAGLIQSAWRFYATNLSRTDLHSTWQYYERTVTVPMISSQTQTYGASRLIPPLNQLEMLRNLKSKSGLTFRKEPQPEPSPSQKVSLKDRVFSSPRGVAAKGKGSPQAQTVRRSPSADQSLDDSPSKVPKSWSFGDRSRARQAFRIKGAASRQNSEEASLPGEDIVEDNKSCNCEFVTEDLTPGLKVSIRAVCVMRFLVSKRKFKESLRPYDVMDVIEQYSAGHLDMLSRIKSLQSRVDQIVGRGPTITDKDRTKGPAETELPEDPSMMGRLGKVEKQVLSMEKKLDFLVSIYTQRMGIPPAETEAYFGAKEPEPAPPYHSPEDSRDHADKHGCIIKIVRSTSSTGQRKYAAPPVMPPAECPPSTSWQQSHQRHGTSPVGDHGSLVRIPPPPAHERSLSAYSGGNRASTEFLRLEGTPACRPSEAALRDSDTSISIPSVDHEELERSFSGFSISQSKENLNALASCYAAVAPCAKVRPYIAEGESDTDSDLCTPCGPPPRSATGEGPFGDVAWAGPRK

This experiment has as its target Potassium voltage-gated channel subfamily KQT member 2 (Rattus norvegicus) (UniProt O88943). In words: potentiation of rat KCNQ2 current – cell-based, retigabine-insensitive compounds, dose response (AID 2654). The conditions noted are these: KCNQ2-CHO cells, automated patch clamp current potentiation; at 30 µM (top of the series).
For the compound `O=C(Nc1cccnc1)Nc1ccc(Br)cc1Cl`, the outcome was inactive.

Consider `COc1ccc(NC(=S)Nc2cccnc2)c(OC)c1`, for which the outcome was inactive.

On to `O=C(Nc1cccc(F)c1)Nc1nccs1`, for which the result was inactive.

As for `S=C(NCC1CCCCC1)Nc1cccnc1`, the result was inactive.

As for `S=C(Nc1cccnc1)NC1CCCc2ccccc21` (stereo not drawn), the result was inactive.

Take `Cc1cc(NC(=O)NCc2ccc(Cl)cc2Cl)cnc1Br`: the result was inactive.

Turning to `S=C(Nc1cccnc1)NC1CCCC1`, the outcome was inactive.

Consider `CC(CCc1ccccc1)NC(=S)Nc1cccnc1` (stereo not drawn), for which the result was inactive.

With `Cc1cc(NC(=O)NCc2ccc(Cl)cc2Cl)cnc1Cl`, the outcome was inactive.

On to `S=C(NCc1ccc(Cl)cc1Cl)Nc1cccnc1`, for which the outcome was inactive.

Turning to `Fc1ccc(NC(=S)Nc2cccnc2)c(F)c1`, the outcome was inactive.

`O=C(Nc1cccnc1)Nc1ccc(Cl)c(Cl)c1`: the outcome was inactive.

For `FC(F)(F)c1cccc(NC(=S)Nc2cccnc2)c1`, the potentiation amounted to 96.9.

Take `COc1cccc(NC(=S)Nc2cccnc2)c1`: the outcome was inactive.

For the compound `Cc1ccc(C)c(NC(=O)Nc2cccnc2)c1`, the outcome was inactive.

As to `O=C(Nc1cccnc1)Nc1ccc(F)cc1F`, the outcome was inactive.

With `O=C(Nc1cccnc1)Nc1ccc2c(c1)OCCO2`, the result was inactive.

`O=C(NCC(F)(F)F)Nc1cccnc1`: the result was inactive.

With `S=C(NCc1ccccc1)Nc1cccnc1`, the result was inactive.

With `O=C(NCc1ccc(Cl)cc1Cl)Nc1ccc(Br)nc1`, the result was inactive.

Consider `Cc1cc(NC(=O)Nc2cccc(F)c2)cnc1Cl`, for which the result was inactive.

With `Cc1c(Cl)cccc1NC(=O)Nc1cccnc1`, the potentiation is 102.

Turning to `S=C(Nc1cccnc1)NC1CCCCCCC1`, the outcome was inactive.

Take `Cc1ccc(Cl)cc1NC(=O)Nc1cccnc1`: the result was inactive.

In the case of `COc1ccc(NC(=O)Nc2cccnc2)c(OC)c1`, the result was inactive.

For `COc1ccccc1NC(=O)Nc1cccnc1`, the outcome was inactive.

`Cc1cc(Cl)ccc1NC(=S)Nc1cccnc1`: the result was inactive.

In the case of `Fc1ccc(NC(=S)Nc2cccnc2)cc1Cl`, the outcome was inactive.
